Screens as filed in PubChem.
HDAC3 inh – HDAC3 deacetylase inhibitors, primary screen, biochemical, fluorescence, cell-free homogeneous | Histone deacetylase 3 (Homo sapiens), O15379 | AID 2718, 2010 | recombinant HDAC3, fluorogenic peptide/trypsin coupled | hit rate 0.15% among 320,000 | inhibition, % at 8.3 µM; in the data active = inhibition above about 26%, passing the limit was not always enough
Target sequence (O15379 whole entry, looked up): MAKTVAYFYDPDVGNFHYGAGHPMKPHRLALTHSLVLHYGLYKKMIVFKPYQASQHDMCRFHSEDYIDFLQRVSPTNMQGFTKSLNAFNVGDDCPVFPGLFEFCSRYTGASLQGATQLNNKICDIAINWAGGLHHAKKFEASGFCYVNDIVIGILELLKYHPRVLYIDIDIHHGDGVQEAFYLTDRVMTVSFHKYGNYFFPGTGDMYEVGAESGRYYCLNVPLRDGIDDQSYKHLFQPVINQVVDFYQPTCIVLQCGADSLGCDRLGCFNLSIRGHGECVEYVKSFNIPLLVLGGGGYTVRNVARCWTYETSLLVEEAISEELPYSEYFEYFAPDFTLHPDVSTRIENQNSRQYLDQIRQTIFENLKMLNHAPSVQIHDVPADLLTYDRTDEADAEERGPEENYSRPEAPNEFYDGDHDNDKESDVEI
ERAP1 inh – human ERAP1 aminopeptidase inhibitors, primary screen, biochemical, single point, plate reader | inhibition, % at 10.7 µM | recombinant ERAP1, Leu-AMC fluorescence, 60 min | hit rate 0.15% among 340,000;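 active = mean replicate inhibition of at least 30%, or all replicates individually reaching that 30% level; inactive = mean below 30% and not every replicate reaching it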;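 also: 0% = neutral control wells and 100% = L-leucinethiol positive control wells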
PDI inh – inhibitors of human PDI, primary screen, biochemical, turbidity, single point, plate reader. Protein disulfide-isomerase (Homo sapiens), P07237. PDI insulin aggregation turbidity, A650, 90 min. inhibition, % at 10 µM. hit rate 0.052% among 350,000. AID 588391, 2011;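 active = mean inhibition across replicates of 30% or more, whatever share of single replicates reach that level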
ERp5 inh – inhibitors of ERp5-driven insulin aggregation, primary screen, biochemical, turbidity, absorbance 650 nm, single point | Protein disulfide-isomerase A6 (Homo sapiens), Q15084 | 90 min | inhibition, % at 9.99 µM | hit rate 0.05% among 350,000;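 active = mean replicate inhibition above about 25%, with every replicate also reaching it, limit read from the data, passing the limit was not always enough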
SIRT5 inh – SIRT5 desuccinylase inhibitors, primary screen, biochemical, fluorescence imaging, single point, set 5; AID 652115, 2013; Purified SirT5, succinyl-peptide AMC, trypsin-coupled fluorescence; inhibition, % at 15 µM; NAD-dependent protein deacylase sirtuin-5, mitochondrial (Homo sapiens), Q9NXA8; hit rate 1.1% among 330,000; in the data active = inhibition above about 15%
* hit, by the source's call; . = no result shown; ! = a repeat was not active. The sample as a whole holds a higher share of hits than the screen did.

SMILES | HDAC3 inh | ERAP1 inh | PDI inh | ERp5 inh | SIRT5 inh
O=[N+]([O-])c1ccc2[nH]c(O)c(N=NC3CCS(=O)(=O)C3)c2c1 (stereo not drawn) | -1 | 0 | 5 | 4 | 25*
O=C(c1cccnc1)N1CCCCN2[C@H](CO)[C@@H](c3ccc(C#Cc4ccccn4)cc3)[C@@H]2C1 | . | -7 | . | 3 | 31*
COc1ccc(S(=O)(=O)Nc2ccc3c(c2)C(=O)N([C@H](C)CO)C[C@@H](C)[C@@H](CN(C)Cc2ccncc2)O3)cc1 | . | -4 | . | 2 | -2
C[C@H]1CN([C@@H](C)CO)C(=O)c2cccc(NC(=O)CCCCCC(=O)Nc3ccccc3N)c2O[C@@H]1CN(C)Cc1ccc(Oc2ccccc2)cc1 | . | 1 | . | -1 | 24*
CNC[C@H]1Oc2c(N)cccc2C(=O)N([C@H](C)CO)C[C@@H]1C | . | 5 | . | -1 | 3.0*
O=C(C[C@@H]1C=C[C@@H](NC(=O)Nc2cc(F)ccc2F)[C@H](CO)O1)Nc1ccc(-c2ccccc2)cc1 | . | -1 | . | . | 3
CC(C)OC(=O)c1cccc(C(=O)Oc2ccc(Br)cc2)n1 | . | . | -1 | . | .
COc1ccc(S(=O)(=O)N(C)C[C@@H]2Oc3ccc(NC(=O)Nc4ccc(F)cc4)cc3C(=O)N([C@@H](C)CO)C[C@H]2C)cc1 | . | 3 | . | -5 | 7
C[C@@H]1CN([C@H](C)CO)C(=O)c2cc(NC(=O)CCC(F)(F)F)ccc2O[C@H]1CN(C)Cc1ccc(C(=O)O)cc1 | . | -1 | . | 1 | -1
CN1C[C@H](O)COC[C@@H]2O[C@H](CC(=O)NC3CCCC3)CC[C@H]21 | . | -1 | . | 4 | 4
CC1CCC/C(=C\Nc2ccc(C(=O)O)c(O)c2)C1=O (stereo not drawn) | -6 | . | 6 | 7 | 29*
COc1ccc(S(=O)(=O)Nc2ccc3c(c2)C(=O)N([C@@H](C)CO)C[C@@H](C)[C@@H](CN(C)S(=O)(=O)c2ccc(Cl)cc2)OCCCC[C@H](C)O3)cc1 | . | 2 | . | -4 | 21*
CC(=O)c1ccc(C(=O)N2CCCC(CNC(=O)c3ccccc3Cl)C2)cc1 (stereo not drawn) | 4 | -3 | -3 | -11 | -1
CSCCC(NC(=O)c1ccccc1Cl)C(=O)NNC(=O)c1csc(N2CCOCC2)n1 (stereo not drawn) | -7 | -2 | -4 | 0 | 0
O=C(C[C@H]1CC[C@@H]2[C@H](COC[C@@H](O)CN2Cc2ccc(Oc3ccccc3)cc2)O1)Nc1nccs1 | . | 1 | . | 0 | 3
Cc1ccc(S(=O)(=O)c2nc(Cc3ccccc3)oc2N2CCOCC2)cc1 | -2 | 4 | 6 | -4 | 18*
C[C@@H]1CN([C@@H](C)CO)C(=O)c2c(c3ccccc3n2C)-c2ccccc2CO[C@H]1CN(C)Cc1ccc(-c2ccccc2)cc1 | . | -4 | . | . | 4
C[C@@H]1CN([C@H](C)CO)C(=O)c2cccc(NC(=O)Nc3ccc(C(F)(F)F)cc3)c2O[C@H]1CN(C)C(=O)Nc1cccc2ccccc12 | . | -1 | . | 10 | 27*
C[C@@H]1CN([C@H](C)CO)C(=O)c2cccc(NC(=O)c3ccc(-c4nccs4)cc3)c2O[C@@H]1CN(C)Cc1ccc(C(F)(F)F)cc1 | . | -1 | . | 1 | 17*
O=C1NC[C@H](Cc2ccccc2)N(C[C@H]2CCCN2C[C@H](Cc2ccccc2)N2C[C@H](Cc3ccc(O)cc3)N(CCc3ccccc3)C(=O)C2=O)C1=O | . | 1 | 42* | -4 | 0
C[C@H]1CN([C@@H](C)CO)C(=O)c2c(c3ccccc3n2C)-c2ccccc2CO[C@@H]1CN(C)S(=O)(=O)c1ccc(Cl)cc1 | . | 4 | . | 9 | -1
N#Cc1cccc(C#N)c1N1CCC(C#N)CC1 | -15 | 3 | 4 | 1 | 24*
C[C@H]1CN([C@@H](C)CO)C(=O)c2cc(N(C)C)ccc2O[C@@H]1CN(C)S(=O)(=O)c1ccccc1 | . | 2 | . | 1 | 8
Cc1noc(C)c1COC(=O)C(c1ccccc1)c1ccccc1 | 8 | 1 | 1 | -3 | 16*
O=C(C[C@H]1CC[C@H](NC(=O)c2ccncc2)[C@H](CO)O1)Nc1ccc(-c2ccccc2)cc1 | . | -1 | . | -4 | -1
CN(C)C(CNC(=O)CCNC(=O)c1ccc(Cl)cc1)c1ccco1 (stereo not drawn) | 5 | -1 | 2 | -4 | 24*
CC1(C)CC(=O)C2=C(C1)NC(SCC(=O)Nc1ccccc1)=C(C#N)C21CCCCC1 | 10 | . | -14 | . | .
C[C@@H]1CN([C@@H](C)CO)C(=O)c2cc(C#Cc3cccnc3)cnc2O[C@H]1CN(C)C | . | 0 | . | -1 | -2
O=C(CSc1nnc2ccc(-c3ccc(F)cc3)nn12)N1CCCC1 | -9 | 34* | -1 | -5 | 10
